By % Inhibition is commonly meant the relative decrease from the control value, in per cent.

Out of some 150,000 compounds screened, about 540 (0.36%) showed an effect of 50% or more. The full list was thinned out, with strong results kept by preference.

43 compounds from ChEMBL document CHEMBL4888484, “Replenishing the malaria drug discovery pipeline: Screening and hit evaluation of the MMV Hit Generation Library 1 (HGL1) against asexual blood stage Plasmodium falciparum ,using a nano luciferase reporter read-out” (2022) can be followed below.

For this experiment, the system named is Plasmodium falciparum. The experiment is described as follows: Primary screen in NF54 nanoGlo assay, in single point, at 2uM, 72h; a lower Z score goes with more inhibition. It counts as functional, Erythrocyte. The note with it: timepoint 72 hour.
Regarding `O[C@@H](CNCCCn1ccnc1)COc1ccc(Cl)cc1Cl`, the “% Inhibition” value is 26% and the Z score turned out to be -2.66.
In the same order, the values of `S=c1cc(-c2ccccc2)n(Cc2ccco2)c2c1CCCC2` are 54% and -6.88.
For the compound `Cc1ccc2c(c1)c1c(n2S(=O)(=O)c2ccc(C(C)(C)C)cc2)CCCN(C)C1`, the “% Inhibition” value came out at 67% and the Z score is recorded as -13.88.
On the same counts, the results for `Cc1ccc2c(c1)CCCN2C(=O)c1ccoc1` are 4% and -0.72.
With `CC(C)(C)c1cc(CN2CCN(S(N)(=O)=O)CC2)n[nH]1`, the “% Inhibition” value was determined as 72% and the Z score is -0.86.
On the same counts, the results for `CC(=O)c1cccc(NC(=O)N2CCC3(CCC3)C2)c1` are -6% and 1.19.
On the same counts, the results for `CCn1cc(-c2nc(-c3ccccc3)no2)c(=O)c2cc(F)c(N3CCCCC3)cc21` are -9% and 1.55.
In the same order, the values of `Cc1cccnc1CCNC(=O)N(C)[C@@H](C)c1ccncn1` are -6% and 1.12.
`COCCCNC(=O)c1ccc(CN2C(=O)CCn3nccc32)cc1`: the “% Inhibition” value is listed as 13% and the Z score is reported as -1.46.
For the compound `CC(=O)c1cc(Br)ccc1NCC(=O)N(C)CCC#N`, the “% Inhibition” value amounted to -26% and the Z score was 2.93.
On the same counts, the results for `COc1cc(C(=O)Nc2cccc(-c3nc(C)cc(=O)[nH]3)c2)ccc1OCc1cscn1` are -2% and 0.29.
Turning to `Cc1cnc(NC(=O)c2nc(C)oc2-c2ccccc2)[nH]1`, the “% Inhibition” value is on record as -10% and the Z score is recorded as 1.11.
For the compound `CC(C)C(=O)N(Cc1ccc(OS(=O)(=O)C(C)C)cc1)CC1CC1`, the “% Inhibition” value is on record as -21% and the Z score is 4.
In the same order, the values of `Cn1nc(N2CC[C@H](NC(=O)C3CCCCC3)C2)ccc1=O` are -6% and 0.81.
With `O=C(NCC(O)c1ccccc1Cl)C1CCCN1` (stereo unspecified), the “% Inhibition” value amounted to 1% and the Z score is given as -0.1.
Take `Cc1noc2ncnc(N3CCC4(CC3)CC(=O)N(Cc3ccccc3)C4)c12`: the “% Inhibition” value is given as -6% and the Z score was 0.71.
On the same counts, the results for `CCc1noc(-c2cccnc2-n2cnc(C(=O)NCc3ccccc3F)c2)n1` are 35% and -3.92.
On the same counts, the results for `O=C1CCCN1c1ccc(NCc2cccc(O)c2)cc1F` are -2% and 0.32.
On the same counts, the results for `O=C(NCCN1CCC(CO)CC1)N1CC(Oc2ccccc2F)C1` are -17% and 1.55.
`Cc1cc(C)cc(-n2c(=O)c3sccc3n(CC(=O)Nc3ccc(N(C)C)cc3)c2=O)c1`: the “% Inhibition” value was 51% and the Z score is 1.43.
On the same counts, the results for `C[C@H](NC(=O)c1cncc(O)c1)c1nncn1C` are -4% and 0.69.
In the same order, the values of `CCN(CCn1cccn1)Cc1cncn1C1CC1` are -7% and 1.49.
On the same counts, the results for `COC[C@H]1CCCN1C[C@@H]1OC[C@H](NC(=O)c2ccc(C#N)cc2)[C@H]1O` are 9% and -1.07.
On to `COc1ccccc1-c1cc2nc(C)cc(N3CCN(Cc4ccccc4)CC3)n2n1`, for which the “% Inhibition” value was -10% and the Z score came out at 1.85.
As for `Cc1ccc(S(=O)(=O)c2c(NS(=O)(=O)c3ccc(F)cc3)n(CCc3ccccc3)c3nc4ccccc4nc23)cc1`, the “% Inhibition” value stood at 98% and the Z score was -8.73.
In the same order, the values of `O=c1[nH]nc(Cn2ccnc2)n1Cc1ccc(Cl)cc1Cl` are 0% and -0.08.
On the same counts, the results for `CC=Cc1ccc(OCC(=O)Nc2cccc(NC(=O)Nc3ccccc3)c2)c(OC)c1` are -7% and 0.59.
`Cc1ccccc1C(=O)N(Cc1cccc(F)c1)c1ccc(CC(=O)NCCN2CCCCC2)cc1`: the “% Inhibition” value is listed as 58% and the Z score is -4.25.
`Cc1ccc([N+]2=C3CCCCCN3C[C@]2(O)c2ccc(OC(F)F)cc2)cc1`: the “% Inhibition” value is -12% and the Z score is recorded as 1.97.
In the case of `COc1nccnc1NCC1(N(C)C)CCCCC1`, the “% Inhibition” value is on record as 2% and the Z score is listed as -0.41.
In the same order, the values of `O=C(Nc1ccc(Cl)cc1)N1Cc2nc[nH]c2C[C@H]1c1nc(-c2ccc3ccccc3c2)no1` are 19% and -2.22.
On the same counts, the results for `O=S(=O)(c1ccc(F)c(Cl)c1)N1CC[C@H](Oc2ccncc2Cl)C1` are 72% and -13.57.
`COCCCNC(=O)c1cc(Br)ccc1Br`: the “% Inhibition” value was -3% and the Z score worked out at 0.44.
Turning to `CC(C)c1nccn1CCC(=O)Nc1ncn(C2CCCCC2)n1`, the “% Inhibition” value was determined as 50% and the Z score is listed as 1.4.
On the same counts, the results for `O=C1NC(=O)[C@@H]2CN(S(=O)(=O)c3cc(F)cc(Cl)c3)C[C@H]12` are 37% and 0.7.
On the same counts, the results for `NC(=O)NCCC[C@@H]1NC(=O)[C@H](Cc2ccccc2)NC1=O` are -12% and 1.78.
On the same counts, the results for `CC(C)[C@@H](C(=O)NCc1cccc(C(F)(F)F)c1)N1CCCS1(=O)=O` are -4% and 0.83.
Regarding `COc1ccc(Br)c(S(=O)(=O)NCC2(C)CCC2)c1`, the “% Inhibition” value is listed as 1% and the Z score came to -0.23.
In the same order, the values of `COc1ccc(-c2c(C(F)(F)F)n[nH]c2-c2ccc(OCc3ccccc3F)cc2O)cc1` are 79% and -11.69.
In the same order, the values of `CC(=O)Nc1ccc(-c2cn(C)c[n+]2C)cc1` are -42% and 4.97.
On the same counts, the results for `CO[C@H]1CCOC[C@@H]1NC1CCN(c2ncc3ccc(F)cc3n2)CC1` are 1% and -0.16.
As for `CC(=O)C(=CNc1ncc(C(F)(F)F)cc1Cl)C(C)=O`, the “% Inhibition” value was -6% and the Z score is given as 1.17.
In the same order, the values of `COc1cc(C(=O)Nc2scnc2C)cc(OC)c1OC` are 45% and 0.11.
